# Screening data from PubChem.
# Sampled rows, rich in hits. Any-hit rate of the full collection: about 8.7%.
# Vaccinia mCherry – inhibitors of vaccinia virus infection (mCherry reporter signal) | actives 0.63% (n = 310,000) | AID 720579 | Vaccinia virus mCherry reporter infection, fluorescence | Potency, µM (series often up to 36.5 µM), without a hit: top-dose activity change, negative = inhibition, actives largely listed as inhibitors; calls by dose curve; tested in A549 cells; also: nearly all actives have a fitted effect of over 35% in size
# Pf growth 48h – inhibits P. falciparum growth in the first generation, 48 h; actives 5.9% (n = 310,000); Potency, µM (titrated, usually from 28.7 µM), without a hit: at the top dose activity change, negative = inhibition, most hits filed as inhibitors; P. falciparum luciferase growth in erythrocytes, 48 h
#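 Firefly luciferase activity from engineered P. falciparum reports growth; inhibitors lower the luminescent signal. Cultures contained 2% hematocrit erythrocytes at 0.1% final parasitemia.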
# VACV Venus inh – inhibitors of vaccinia virus (Venus reporter); Vaccinia virus Venus reporter expression, fluorescence; AID 720580; actives 0.46% (n = 330,000); Potency, µM (titrated, usually from 36.5 µM), for inactives: at the highest dose activity change, negative = inhibition, usual class: inhibitors; calls by dose curve; tested in A549 cells; also: nearly all actives have a fitted effect of over 30% in size
# Pf growth 96h – inhibits malaria parasite growth, 96 h | P. falciparum luciferase reporter growth, 96 h | AID 504834 | actives 6.9% (n = 320,000) | Potency, µM (highest dose often 28.7 µM), inactives show at the highest dose activity change, negative = inhibition, hits mostly inhibitors
#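 Compounds incubated with erythrocytes infected by luciferase-expressing P. falciparum (2% hematocrit, 0.05% parasitemia final) for 96 hours, 37 C in 5% CO2. Growth inhibition scored as decreased luciferase luminescence.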
# AMA1-RON2 inh – AMA1-RON2 (P. falciparum) interaction inhibition; Potency, µM (series often up to 58.2 µM), for inactives: at the top dose activity change, negative = inhibition, hits mostly inhibitors; AlphaScreen AMA1-biotinylated RON2 peptide binding; actives 0.2% (n = 360,000);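 also: 0% = vehicle wells and -100% = peptide control; nearly all actives have a fitted effect of over 45% in size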
#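 AMA1 (3D7) with his tag at 25 nM final met compounds first, then biotinylated RON2 peptide at 25 nM; detection used donor plus acceptor beads, 10 µg/mL apiece, read by AlphaScreen after 30 min at room temperature.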
# * hit, by the source's call; i = inactive; ? = inconclusive; / = no result shown; [ ] = dose if it differs, or a comment. Unless noted, calls follow the shape of the dose curve; as a rule, active = well fitted curve in the direction sought with a large enough effect; inconclusive = small, poorly fitted or top-dose-only effect, or another doubt; inactive = no such curve, though single readings can be large; an effect the other way counts as inactive or inconclusive. Unless noted, % is scaled to controls: 0 for no effect and ±100 for the full control effect; potency is read from the fitted curve at half-maximal effect.
SMILES,Vaccinia mCherry,Pf growth 48h,VACV Venus inh,Pf growth 96h,AMA1-RON2 inh
Cc1cccc(N2CCN(S(=O)(=O)c3ccc(S(=O)(=O)N4CCCC4)cc3)CC2)c1C,-4%,/,-9%,-9%,4%
COc1ccccc1C1Nc2cccc3cccc(c23)N1,/,?,/,-10%,-28%
COC(=O)[C@@]1(Cc2ccc(OC)cc2)[C@H]2c3cc(C(=O)N(C)C)n(Cc4ccc(OC(F)(F)F)cc4)c3C[C@H]2CN1C(=O)c1ccccc1,-21%,?,?,3.3µM*,-21%
CCOCCCNC(=O)/C(C#N)=C/c1ccc(-c2ccc(S(=O)(=O)N3CCOCC3)cc2)o1,i,-20%,-15%,13µM*,3%
O=C1CN(C(=O)COc2ccc(Cl)cc2)C(c2ccc(F)cc2)c2cc(Cl)ccc2N1 (stereo not given),-12%,/,-11%,/,/
COc1cc2nc(SCC(=O)Nc3cccc(C)c3)n3nc(-c4ccccc4)nc3c2cc1OC,-13%,/,-7%,/,/
COc1cc(/C=N/n2c(-c3ccc4c(c3)NC(=O)CO4)csc2=Nc2cccc(C)c2)ccc1O,-7%,?,?,4.7µM*,2%
CCOC(=O)CNS(=O)(=O)c1cc(-c2nnc(Nc3cccc(O)c3)c3ccccc23)ccc1C,-10%,/,-13%,/,/
Cc1ccc(OC(=O)c2ccc(S(=O)(=O)N(C)C)cc2)c(-n2nc3ccccc3n2)c1,/,285%,/,440%,1%
COc1ccc(N2C(=O)N(Cc3ccc(C)cc3)c3ccccc3S2(=O)=O)cc1,?,?,-5%,?,1%
Cc1ccccc1OCC(O)CN1CCCCC1 (stereo not given),/,0%,/,-28%,-4%
NS(=O)(=O)c1ccc(N2N=C(c3ccccc3)CC2c2cccc(F)c2)cc1 (stereo not given),-17%,?,-29%,?,102%
COc1ccc(C)cc1NC(=O)CN(Cc1nnc(-c2ccc(Cl)cc2)o1)C1CCCC1,-29%,10µM*,-27%,?,27%
Cc1c(Cl)c(C(F)(F)F)nn1CC(=O)NCc1ccco1,i,9%,-8%,?,-13%
CC(=O)N1CCCc2cc(S(=O)(=O)N3CCC(C(=O)NCc4ccccc4Cl)CC3)ccc21,-8%,/,-3%,/,/
N#Cc1ccccc1CSc1nc2ncc(Br)cc2[nH]1,/,-10%,/,9%,4%
Cc1cc(NCc2ccccn2)n2nc(C)c(-c3ccc(Cl)cc3)c2n1,?,1.7µM*,?,2.9µM*,88%
CCCCN(CCCNC(=O)CN1N=C(c2ccccc2)CCC1=O)c1ccccc1,-11%,/,-17%,/,/
O=C(Nc1ccccc1)Nc1ccc(-n2ccc(C(F)(F)F)n2)cc1,/,?,/,3.3µM*,-4%
COc1ccc2oc(C(=O)OCC(=O)N3CCN(S(=O)(=O)c4ccccc4)CC3)c(C)c2c1,-35%,?,-22%,-6%,-10%
COc1cc(NC(=O)C(Cc2ccccc2)NS(=O)(=O)c2cccs2)cc(OC)c1 (stereo not given),-4%,/,-4%,/,/
CN(C)C(=O)CCC(=O)N1CCCC(N2CCN(c3cccc(C(F)(F)F)c3)CC2)C1 (stereo not given),-25%,2%,2%,-29%,-4%
COc1ccc(C(=O)N(CCc2ccccc2)Cc2ccccc2)cc1S(=O)(=O)N1CCOCC1,-11%,?,1%,8.3µM*,33%
O=C1N(Cc2cccnc2)C[C@@H]2C[C@@H](c3cccc(C(F)(F)F)c3)N3CCC[C@@]123,-7%,?,-6%,10µM*,8%
Cc1ccc(Cl)cc1-c1cc(C(=O)Nc2ccc(F)cc2)[nH]n1,11%,/,-8%,/,13%
SMILES,Vaccinia mCherry,Pf growth 48h,VACV Venus inh,Pf growth 96h,AMA1-RON2 inh
Cc1cnc(SCC2CCCO2)nc1C1CCCN(Cc2cc3c(cc2Cl)OCO3)C1 (stereo not given),-26%,/,-20%,/,/
CC(=O)c1cnc(N(C)C)s1,-4%,1%,-19%,13µM*,12%
Cc1cccc(N(Cc2cc3ccc(C)cc3[nH]c2=O)C(=O)c2ccco2)c1,/,?,/,10µM*,-5%
CCN(C(=O)COC(=O)c1cccn1C)C1CCS(=O)(=O)C1 (stereo not given),i,0%,-8%,29%,-4%
CC(C)CC(NC(=O)OC(C)(C)C)c1cn([C@@H](CCCCNC(=O)OC(C)(C)C)C(=O)N2CCN(C(=O)OC(C)(C)C)CC2)nn1 (stereo not given in full),-12%,?,?,3.7µM*,-2%
Cc1ccc(SCCC(=O)NCc2ccco2)cc1,/,14%,-11%,4%,-6%
COCCCn1[nH]c2c3c(ccc2c1=O)C(=O)c1ccccc1C3=O,/,12µM*,?,/,-6%
CC(NC(=O)c1ccco1)C(c1cccs1)N1CCN(c2ccccc2)CC1 (stereo not given),27%,12µM*,-1%,13µM*,-6%
Cc1ccccc1Nc1nc(N)nc(COC(=O)c2ccccc2)n1,-18%,191%,-11%,471%,-8%[11.6 µM]
CCc1ccc(-n2nc(CO)c(C(=O)NCc3cccs3)n2)cc1,-13%,/,-6%,/,/
Cc1ccc(C(=O)COC(=O)CCc2nc3ccccc3[nH]c2=O)cc1C,/,11%,/,2.6µM*,-8%
CCOC(=O)N1CCN(Cc2nnc(-c3ccccc3C)o2)CC1,-3%,19%,-5%,0.74µM*,-5%
Nc1nonc1C(=O)NCCNCc1ccccc1F,6%,/,-6%,/,/
CCOCCCn1c(SCC(=O)Nc2ccc(C(C)C)cc2)nc2c(sc3ccccc32)c1=O,-10%,/,-17%,/,/
O=C(CCCN1C(=O)/C(=C/c2ccc(F)cc2)SC1=S)NC1CCS(=O)(=O)C1 (stereo not given),/,9.3µM*,/,10µM*,4%
CCOC(=O)N1CCC(NC(=O)C2CCN(S(=O)(=O)N3CCCC3)CC2)CC1,-13%,32%,-10%,0%,0%
Cc1ccc(C)c(N2CCN(C(=O)CCS(=O)(=O)c3cc4c(cc3Cl)NC(=O)CO4)CC2)c1,-5%,/,-1%,/,/
CCOC(=O)c1ccc(COc2ccc(C(C)C)cc2)o1,i,215%,2%,5%,25%
CCn1cc([N+](=O)[O-])c(C(=O)N2N=C(c3cccc4ccccc34)CC2c2ccccc2O)n1 (stereo not given),?,9.3µM*,?,13µM*,-7%
Cc1c(O)c(CN2CCCCC2)cc2c3c(c(=O)oc12)CCC3,/,10µM*,/,9.3µM*,-5%
COc1cccc2cc(C(=O)NCc3ccco3)c(=Nc3ccc(C(=O)O)cc3)oc12,7.9µM*,/,10µM*,?,2%
COc1ccccc1OCCn1cc(/C=N/NC(=O)c2ccncc2)c2ccccc21,i,-12%,-1%,-8%,21%
